Active and inactive are the calls of the source.
Experiments:
[1] = small molecules captured by biotinylated probe aFSTL3 – biochemical, small-molecule microarray, fluorescence 635/667, stem cell growth factor project, primary screen (AID 1064); conditions: higher = more signal;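 further: measures binding of the biotinylated anti-FSTL3 antibody to printed compounds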
[2] = binders from COS7 lysate, DM2A8 probe, primary screen, torsin A project, cell lysate, small-molecule microarray, fluorescence 635/667 (AID 1065); conditions: higher = more signal, COS7 lysate expressing mutant human TOR1A
[3] = small molecules captured by biotinylated probe aFGF2 – biochemical, small-molecule microarray, fluorescence 635/667, stem cell growth factor project, primary screen (AID 1067); conditions: higher = more signal;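 further: measures binding of biotinylated aFGF2 protein to printed compounds on slides; z-score merges feature fluorescence and signal-to-noise across triplicate slides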
[4] = small molecules captured by biotinylated probe aFGF10 – biochemical, small-molecule microarray, fluorescence 635/667, stem cell growth factor project, primary screen (AID 1071); conditions: higher = more signal;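 further: score merges 667 nm spot intensity and signal to noise from triplicate slides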
[5] = molecular target: Neurogenic locus notch homolog protein 2 (Homo sapiens) (UniProt Q04721); experiment: small molecules binding Notch2 protein – biochemical, small-molecule microarray, 635 nm fluorescence, stem cell growth factors, primary screen (AID 1073); conditions: higher = more signal
Sequence of Neurogenic locus notch homolog protein 2 (Homo sapiens) (Q04721 whole entry, looked up, canonical isoform): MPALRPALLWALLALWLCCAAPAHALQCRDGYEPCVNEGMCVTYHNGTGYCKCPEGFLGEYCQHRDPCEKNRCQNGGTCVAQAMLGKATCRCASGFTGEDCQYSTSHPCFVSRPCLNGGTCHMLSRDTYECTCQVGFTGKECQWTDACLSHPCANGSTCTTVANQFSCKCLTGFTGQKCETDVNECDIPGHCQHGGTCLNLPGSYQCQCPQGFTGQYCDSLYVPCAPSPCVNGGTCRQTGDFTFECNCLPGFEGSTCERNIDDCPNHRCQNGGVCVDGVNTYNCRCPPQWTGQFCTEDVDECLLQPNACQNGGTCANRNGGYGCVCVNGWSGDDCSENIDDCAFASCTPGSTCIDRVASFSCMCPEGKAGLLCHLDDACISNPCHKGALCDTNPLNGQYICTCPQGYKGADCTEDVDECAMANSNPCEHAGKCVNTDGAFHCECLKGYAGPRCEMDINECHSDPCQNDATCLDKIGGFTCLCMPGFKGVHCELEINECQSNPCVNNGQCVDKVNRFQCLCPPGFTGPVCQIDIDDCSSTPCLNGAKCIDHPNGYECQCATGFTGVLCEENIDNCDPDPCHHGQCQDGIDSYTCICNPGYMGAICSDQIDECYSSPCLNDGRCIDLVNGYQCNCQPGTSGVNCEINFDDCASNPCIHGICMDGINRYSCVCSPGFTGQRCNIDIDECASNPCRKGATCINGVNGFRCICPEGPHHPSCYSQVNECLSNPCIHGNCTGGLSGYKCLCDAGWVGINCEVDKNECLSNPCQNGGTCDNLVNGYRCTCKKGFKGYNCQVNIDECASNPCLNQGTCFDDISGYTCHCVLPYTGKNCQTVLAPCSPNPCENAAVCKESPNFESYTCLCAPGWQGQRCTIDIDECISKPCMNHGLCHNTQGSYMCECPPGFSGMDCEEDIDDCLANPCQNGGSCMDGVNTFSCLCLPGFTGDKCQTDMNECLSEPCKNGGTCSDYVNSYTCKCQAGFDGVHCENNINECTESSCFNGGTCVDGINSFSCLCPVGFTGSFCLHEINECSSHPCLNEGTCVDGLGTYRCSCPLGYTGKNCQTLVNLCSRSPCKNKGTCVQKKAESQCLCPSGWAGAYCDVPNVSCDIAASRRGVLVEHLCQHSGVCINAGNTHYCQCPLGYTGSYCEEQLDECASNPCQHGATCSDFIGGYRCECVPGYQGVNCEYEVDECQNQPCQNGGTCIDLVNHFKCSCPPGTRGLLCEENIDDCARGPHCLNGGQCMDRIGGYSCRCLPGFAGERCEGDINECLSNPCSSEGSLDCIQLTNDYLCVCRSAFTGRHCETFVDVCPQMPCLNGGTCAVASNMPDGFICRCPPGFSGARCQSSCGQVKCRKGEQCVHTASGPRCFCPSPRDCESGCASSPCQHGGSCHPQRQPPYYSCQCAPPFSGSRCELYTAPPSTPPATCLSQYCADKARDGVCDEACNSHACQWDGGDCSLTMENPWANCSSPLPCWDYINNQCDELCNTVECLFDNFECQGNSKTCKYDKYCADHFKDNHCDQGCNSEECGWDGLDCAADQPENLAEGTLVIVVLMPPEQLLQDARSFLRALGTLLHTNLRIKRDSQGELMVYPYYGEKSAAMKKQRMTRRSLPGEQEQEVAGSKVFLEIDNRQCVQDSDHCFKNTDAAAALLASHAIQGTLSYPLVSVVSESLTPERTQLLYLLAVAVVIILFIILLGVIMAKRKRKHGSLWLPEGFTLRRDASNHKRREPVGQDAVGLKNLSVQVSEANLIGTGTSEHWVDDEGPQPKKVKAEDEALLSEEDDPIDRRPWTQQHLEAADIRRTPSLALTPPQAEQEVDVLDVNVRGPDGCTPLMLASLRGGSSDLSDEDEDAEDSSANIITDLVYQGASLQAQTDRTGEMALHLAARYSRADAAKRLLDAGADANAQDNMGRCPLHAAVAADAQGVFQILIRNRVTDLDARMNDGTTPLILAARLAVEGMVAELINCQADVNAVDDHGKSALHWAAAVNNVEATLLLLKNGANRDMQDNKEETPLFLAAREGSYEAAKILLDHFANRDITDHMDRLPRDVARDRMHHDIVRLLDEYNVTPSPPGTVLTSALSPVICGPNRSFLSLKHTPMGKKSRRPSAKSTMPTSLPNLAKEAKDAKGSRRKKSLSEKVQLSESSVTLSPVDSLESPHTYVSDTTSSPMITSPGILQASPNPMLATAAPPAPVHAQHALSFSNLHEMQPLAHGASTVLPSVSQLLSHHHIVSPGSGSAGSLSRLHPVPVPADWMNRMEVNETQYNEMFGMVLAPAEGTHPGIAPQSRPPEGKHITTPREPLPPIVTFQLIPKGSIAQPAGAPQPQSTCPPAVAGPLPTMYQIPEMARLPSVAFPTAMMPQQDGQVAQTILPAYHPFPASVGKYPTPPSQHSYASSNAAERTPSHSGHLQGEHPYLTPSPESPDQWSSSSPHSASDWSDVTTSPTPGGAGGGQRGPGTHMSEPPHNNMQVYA

[6] = molecular target: Pro-neuregulin-1, membrane-bound isoform (Homo sapiens) (UniProt Q02297); experiment: small molecules binding neuregulin-1 protein – biochemical, small-molecule microarray, fluorescence 635/667, psychiatric disease protein project, primary screen (AID 1075); conditions: NRG1 binding, 635 nm fluorescence, higher = more signal;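 further: score combines 667 nm spot fluorescence with signal to noise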
Sequence of Pro-neuregulin-1, membrane-bound isoform (Homo sapiens) (Q02297 whole entry, looked up, the tested form may be a part, canonical isoform): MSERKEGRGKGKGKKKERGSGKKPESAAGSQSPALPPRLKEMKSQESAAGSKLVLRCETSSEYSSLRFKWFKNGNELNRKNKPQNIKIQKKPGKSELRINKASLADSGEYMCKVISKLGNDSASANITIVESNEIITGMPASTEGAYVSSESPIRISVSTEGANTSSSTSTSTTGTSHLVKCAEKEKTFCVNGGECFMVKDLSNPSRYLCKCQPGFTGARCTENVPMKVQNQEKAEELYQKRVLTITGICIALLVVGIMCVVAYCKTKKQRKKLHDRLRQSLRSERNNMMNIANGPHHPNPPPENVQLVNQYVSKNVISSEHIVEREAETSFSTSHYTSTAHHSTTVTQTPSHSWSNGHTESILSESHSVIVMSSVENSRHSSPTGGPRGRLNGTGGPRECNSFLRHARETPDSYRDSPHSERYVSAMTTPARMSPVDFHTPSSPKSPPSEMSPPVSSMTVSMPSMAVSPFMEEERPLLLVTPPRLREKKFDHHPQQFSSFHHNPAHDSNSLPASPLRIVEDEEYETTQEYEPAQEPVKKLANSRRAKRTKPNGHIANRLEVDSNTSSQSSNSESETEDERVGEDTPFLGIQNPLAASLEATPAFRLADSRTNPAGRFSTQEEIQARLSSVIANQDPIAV

[7] = system: Neuregulin-1 EGF-like domain; experiment: small molecules binding NRG1 EGF domain – biochemical, small-molecule microarray, 635 nm fluorescence, primary screen (AID 1081); conditions: higher = more signal;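 further: binding of the protein to compounds printed on small-molecule microarray slides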
[8] = FRG1 expression reporter modulators in myotubes – cell-based, C2C12 myotubes, firefly/Renilla luciferase, luminescence, FRG1 inhibition for FSHD, primary screen (AID 1084); conditions: FRG1 promoter luciferase, higher = more signal, called active from +8 up or from −8 down
[9] = small molecules captured by biotinylated probe aFST – biochemical, small-molecule microarray, fluorescence 635/667, stem cell growth factor project, primary screen (AID 1086); conditions: higher = more signal;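 further: score merges 667 nm fluorescence with signal-to-noise of each printed compound spot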
[10] = binders of probe aHhip on microarray, primary screen, stem cell growth factor project, biochemical, small-molecule microarray, fluorescence 635/667 (AID 1087); conditions: higher = more signal;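 further: score merges spot fluorescence at 667nm with spot signal to noise ratio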

SMILES | composite z-score [1] | composite z-score [2] | composite z-score [3] | composite z-score [4] | composite z-score [5] | composite z-score [6] | composite z-score [7] | z-score [8] | composite z-score [9] | composite z-score [10]
COc1cc2c(cc1O)C(C1CC1)N(Cc1cccc(OC(F)(F)F)c1)CC2 (stereo not given) | -0.119 | 0.257 | -0.101 | 0.248 | -0.725 | 1.39 | 0.857 | 0.329 (inactive) | -0.182 | 0.132
C=CCN1C(=O)[C@]2(CCC(=O)OC(C)(C)C)N=C(c3ccc(OCCCO)cc3)O[C@@H]2c2ccccc21 | 0.369 | 0.401 | -0.0791 | -0.475 | 0.729 | 0.811 | 0.542 | -2.29 (inactive) | 0.0909 | -0.0994
COc1ccc([Si](C)(C)[C@@H]2[C@@H](CCO)O[C@]3(C(=O)N(Cc4ccccc4)c4ccc(N5CCOC5=O)cc43)[C@H]2C)cc1 | -0.142 | 0.682 | -0.0346 | 0.65 | 0.545 | 0.69 | 0.951 | -4.48 (inactive) | 0.152 | -0.226
COC(=O)C1=CC(CCCO)=CC(c2ccc(CN3CCCC3)cc2)N(Cc2cccc(OC(F)(F)F)c2)C=C1C(=O)OC (stereo not given) | 0.928 | -0.185 | -0.0361 | 0.419 | 1.44 | 1.79 | 1.11 | -0.616 (inactive) | 0.857 | -0.0994
O=C1N(Cc2ccccc2)c2ccccc2C[C@]12N=C(c1ccc(OCCCO)cc1)O[C@@H]2c1ccccc1 | 0.0854 | 0.278 | -0.125 | 0.576 | 0.699 | 0.888 | 1.09 | -0.724 (inactive) | -0.0607 | -0.0994
CCCCCN1CC=CC23O[C@@H]4C=CCCOC(=O)C4[C@H]2C(=O)N(CCCCCCO)[C@@H]3C1=O (stereo not given in full) | 0.0199 | -0.336 | -0.169 | 0.0401 | -0.812 | 1.98 | 0.99 | -0.457 (inactive) | -0.658 | -0.0994
CCOC(=O)C1=C[C@@H](C(C)(C)C)N(S(=O)(=O)c2ccc(C)cc2)[C@H]1c1cccc2ccccc12 | 0.0905 | -0.0282 | -0.0724 | 0.0331 | 1.08 | 0.541 | 0.876 | -4.42 (inactive) | 0.692 | -0.0296
Cc1ccc(S[C@]2(C(=O)NCC(F)(F)F)CC(=O)N(Cc3cc(C(F)(F)F)cc(C(F)(F)F)c3)[C@@H]2c2ccc(CO)cc2)cc1 | -0.26 | -1.74 | -0.133 | -0.232 | -0.995 | 1.09 | -0.353 | 0.0697 (inactive) | -0.234 | -0.0994
[N-]=[N+]=NCc1ccccc1[C@H]1OC(c2ccc(OCCCO)cc2)=N[C@@]1(Cc1ccccc1N=[N+]=[N-])C(=O)NCC(O)CO (stereo not given in full) | -0.0235 | 0.651 | 0.0342 | 0.867 | 1.24 | 1.68 | 1.13 | 1.5 (inactive) | 1.43 | -0.31
CC(C)NC(=O)[C@@]1(C)c2ccccc2C(=O)N(Cc2ccc(OC(F)(F)F)cc2)[C@H]1c1ccc(CO)cc1 | 1.95 | -1.63 | -0.167 | -0.546 | -1.25 | 0.628 | 0.865 | -3.14 (inactive) | -0.55 | -0.28
CCOC(=O)C[C@H]1[C@H](OC(=O)Cc2ccc3c(c2)OCO3)[C@@H](NC(=O)c2ccc3ccccc3n2)c2cc(OCCCO)ccc2N1C(=O)c1ccc2ccccc2n1 | -0.5 | 0.185 | -0.103 | 1.03 | 0.568 | 0.54 | 1.01 | -2.11 (inactive) | 0.37 | 0.171
NC(=O)NCC#Cc1ccc2c(c1)[C@]1(C(=O)N2)[C@H](C(=O)N2CCN(c3ncccn3)CC2)[C@H]2C(=O)O[C@H](c3ccccc3)[C@H](c3ccccc3)N2[C@@H]1c1ccc(O)cc1 | -0.141 | 0.143 | -0.0328 | 0.861 | 1.17 | 0.575 | 0.664 | 0.234 (inactive) | 1.1 | 0.141
CC(=O)NCCCC[C@@H]1NC(=O)[C@@H]2C[C@H](C(=O)NCCCCCN)[C@H](c3cccc(OCCO)c3)N2C1=O | -0.0173 | 1.92 | 0.0322 | 0.742 | 0.542 | 1.7 | 1.01 | 0.301 (inactive) | 0.268 | -0.245
Oc1ccc2cc[n+](Cc3cc4c(cc3Br)OCO4)cc2c1 | 0.254 | 0.0899 | -0.0148 | -0.903 | -1.69 | -0.614 | 0.565 | 0.985 (inactive) | -0.164 | -0.236

From PubChem BioAssay
